# Screens deposited in PubChem by National Center for Advancing Translational Sciences (NCATS).
# Pf growth 48h – inhibits P. falciparum growth in the first generation, 48 h. 310,000 tested, 5.9% active. AID 504832. Potency, µM (series often up to 28.7 µM), for the others: at the top dose activity change, negative = inhibition, actives largely listed as inhibitors. P. falciparum luciferase growth in erythrocytes, 48 h; note: potency is the fitted concentration of half-maximal effect; % is set by controls: 0 for no effect and ±100 for the full control effect
#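 Firefly luciferase activity from engineered P. falciparum reports growth; inhibitors lower the luminescent signal. Cultures contained 2% hematocrit erythrocytes at 0.1% final parasitemia.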
# Pf growth 96h – inhibits malaria parasite growth, 96 h; P. falciparum luciferase reporter growth, 96 h; Potency, µM (highest dose often 28.7 µM), for the others: at the highest dose activity change, negative = inhibition, actives largely listed as inhibitors; 320,000 tested, 6.9% active; note: potency is the fitted concentration of half-maximal effect; % is set by controls: 0 for no effect and ±100 for the full control effect
#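 P. falciparum expressing integrated firefly luciferase grown in erythrocytes (2% hematocrit, 0.05% parasitemia final) with compounds for 96 hours at 37 C, 5% CO2. Growth inhibition read as loss of luminescence after adding luciferase detection reagent.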
# SARS PLpro yeast – SARS-CoV PLP inhibition in yeast | S. cerevisiae expressing SARS-CoV PLpro, growth rescue | Potency, µM (highest dose often 32.9 µM), without a hit: at the highest dose activity, positive = growth rescue, usual class: activators | 330,000 tested, 0.19% active | AID 485353; calls by dose curve; note: potency is the fitted concentration of half-maximal effect; 0% is about no effect; nearly all actives have a fitted effect of over 55% in size
# NS1 inh – inhibitors of influenza NS1 protein function | Potency, µM (titrated, usually from 46.1 µM), for inactives: at the top dose activity, positive = more growth | 270,000 tested, 0.4% active | AID 2326; calls by dose curve; note: potency is the fitted concentration of half-maximal effect; actives are rising curves; nearly all actives have a fitted effect of over 50% in size
#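 A cell-based growth assay was used: compounds that relieve NS1-induced slow growth of budding yeast raise OD600. Assay medium was yeast nitrogen base with ammonium sulphate and -URA supplement, pH 6.0, with 2% galactose.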
# Shiga toxin inh – blocks Shiga toxin action in Vero cells; inhibition, % at 38.7 µM; 290,000 tested, 9.2% active; Vero cells, Shiga toxin protein synthesis inhibition reporter; in the data active = inhibition mostly above about 28%, no sharp cut-off; inactive = mostly below about 43%; note: 0% is about no effect
# Cycloheximide cs – affects cycloheximide protein synthesis inhibition readout, counter-screen; cell reporter, cycloheximide protein synthesis inhibition counterscreen; max response, %; 300,000 tested, 12% active; AID 2314; in the data active = max response mostly above about 13%, no sharp cut-off; inactive = mostly below about 14%; note: read at 38.3 µM for the half of the compounds with a filed dose; 0% is about no effect
# Starred values were filed as active, the others as inactive; ? = inconclusive; nt = no result shown; [ ] = another dose, or the depositor's remark. Compounds with a hit are over-represented: about 21% of the library has one in this group of screens. Unless noted, calls come from the whole dose curve; as a rule, active = well fitted inhibition curve with a large enough effect; inconclusive = small, poorly fitted or top-dose-only effect, or another doubt; inactive = no such curve, though single readings can be large or run the other way.
SMILES,Pf growth 48h,Pf growth 96h,SARS PLpro yeast,NS1 inh,Shiga toxin inh,Cycloheximide cs
COc1ccc(OCc2cc(C(=O)N3CCSCC3)no2)c(Cl)c1,303%,?,-6%,-18%,143*,67*
CN(C(=O)c1cccc(NC(=O)c2cccs2)c1)c1ccccc1,19%,-6%,3%,22%,-18,-3
CCOC(=O)Cn1c(S(=O)(=O)Cc2ccc(F)cc2)nc(-c2ccccc2)c1-c1ccccc1,13µM*,9.3µM*,1%,6%,-3,3
Nn1c(-c2ccc(O)cc2)nnc1-c1ccc(O)cc1,97%,1%,1%,1%,3,-3
CN1CCC(N(CCc2ccccc2)C(=O)CCC(=O)O)CC1,75%,2%,-3%,7%,9,0
CCOc1cc(-c2nc(-c3cc(OC)c(OC)c(OC)c3)no2)cc(OCC)c1OCC,nt,nt,nt,2%,nt,nt
Cc1ccc(C2CC(c3ccccc3OC(F)F)Nc3ncnn32)cc1 (stereo not given),12µM*,nt,0%,4%,-11,-1
CCc1cccc2c(C(=O)CCl)c[nH]c12,-8%,?,13µM*,-17%,-24,3
Cc1ccc(C(=O)Nc2ccc(N3CCN(C)CC3)cc2)cc1,68%,0%,5%,3%,56*,34*
CC(C)CCCC(C)NS(=O)(=O)Cc1ccccc1 (stereo not given),-8%,nt,-22%,-56%,33,-2
N#Cc1ccccc1NC(=O)COC(=O)c1ccc2c(c1)OCO2,7%,14%,-11%,nt,nt,nt
C#CCOCCOCCOCCNc1nc(N2CCN(C(=O)CCCCCCCCCCNC(=O)[C@H]([C@@H](C)CC)n3cc(CCCCCN)nn3)CC2)nc(N2CCN(C(=O)CCCCCCCCCCNC(=O)[C@H]([C@@H](C)CC)n3cc(CCCCN=C(N)N)nn3)CC2)n1,?,2.9µM*,9%,nt,nt,nt
Cc1occc1C(=O)NNC(=O)COc1ccc(Br)cc1Br,11%,34%,-4%,-5%,50*,14
COc1ccc(C=O)cc1Oc1nc(Cl)ncc1F,-5%,58%,-1%,2%,-15,-3
O=C(N/N=C/c1cn(-c2ccccc2)nc1-c1ccc(F)cc1)c1ccc(Br)o1,8.3µM*,?,2%,-3%,33,7
COc1cccc(CNC(=O)Cc2ccc(S(=O)(=O)N3CCOCC3)s2)c1,?,-18%,1%,nt,nt,nt
COc1ccc(S(=O)(=O)c2c(O)c3ccc(C(=O)Nc4ccccc4)cc3[nH]c2=O)cc1,25%,?,-3%,12%,-3,-4
CCOC(=O)C1=C(N)n2c(s/c(=C/c3ccco3)c2=O)=C(C(=O)OC)C1c1ccco1 (stereo not given),13µM*,?,-4%,?,11,15
O=C(NNC(=O)c1cccnc1SCc1cccc([N+](=O)[O-])c1)c1ccc(F)cc1,9%,184%,-9%,0%,-11,-1
Cc1ccc(C(c2cc(Cl)c3cccnc3c2O)N2CCN(C)CC2)cc1 (stereo not given),4.1µM*,?,nt,-98%,37,21
COc1ccc(NC2CC(=O)N(C(C)C)C2=O)cc1 (stereo not given),16%,24%,-1%,-1%,23,8
O=C(NCc1ccc(F)cc1)C(c1cccnc1)N(C(=O)c1csnn1)c1ccccc1 (stereo not given),-26%,10µM*,3%,-1%,-7,-4
COc1cccc(C(=O)NN/C(C)=C/C(=O)C(F)(F)C(F)(F)C(F)(F)F)c1,0%,43%,13%,-36%,66*,25*
Cc1onc(-c2ccccc2)c1NC(=O)Nc1ccc(OC(F)F)cc1,6.6µM*,4.7µM*,1%,-4%,15,13
COc1ccc(C2C(C(=O)NCCN3CCOCC3)c3ccccc3C(=O)N2C2CCCCC2)cc1 (stereo not given),?,18%,5%,-10%,-4,-3
CNc1ccccc1NC(=O)C1CCCN1C(=O)OCc1ccccc1 (stereo not given),-4%,?,1%,7%,8,5
CCC(c1nnc(SC(C)C(=O)NC2CC2)n1-c1ccc(OC)cc1)N(C)C (stereo not given),?,?,1%,nt,nt,nt
COc1ccc(C(=O)COC(=O)c2cccnc2Cl)c(OC)c1,131%,-25%,0%,nt,72*,38*
